The values that follow come from ChEMBL document CHEMBL3433997, “St. Jude Leishmania screening dataset” (2016).

The structures appear in SMILES notation.

Usually inhibition stands for the change of the read-out against control, counted positive when it falls.

The assay has as its target Glucose transporter (Leishmania mexicana) (UniProt O61059). Kind of assay: ST_JUDE_LEISH: Cytotoxicity at 2uM final concentration against transgenic Leishmania Mexicana promastigotes LmGT2 that are glucose transport deficient and complemented with the L. Mexicana glucose transporter 2. Activity is measured by DNA content using SYBR green in vitro. The class given is functional.
As for `COc1cc(C)c(C(O)CNC(C)CCc2ccccc2)cc1C` (stereo not given), the inhibition was -0.47%.
Under `Cc1cc(CNCCCCCCNCc2ccc(Cl)cc2)ccc1O` stands 9.18%; under `Cc1ccc(NC(=O)c2ccc3ncccc3c2)cc1OC1CCN(CCC(C)C)CC1`, 4.09%; under `Cc1cccc2nc(-c3ccc(-c4cccc(CNCc5cnn(-c6ccccc6)n5)c4)s3)[nH]c12`, 1.93%.
Turning to `O=C(Nc1nc2cc(S(=O)(=O)NCCCN3CCOCC3)ccc2n1CCCn1ccnc1)c1ccc(Cl)cc1`, the inhibition was found to be 4.2%.
For `CCOC(=O)c1cncc(/C=C/c2cc(C)cnc2N)c1` the value was 8.04%; for `N#Cc1ccc2c(c1)CCN(CCC1CCC(NC(=O)/C=C/c3cccc4cc[nH]c34)CC1)CC2` (stereo not given), 3.01%; for `CN1CCN(Cc2cc(NC(=O)c3ccc(-c4ccc(Cl)cc4Cl)cc3)ccc2-c2ccccc2)CC1`, -0.1%.
Turning to `Nc1oc2c(CN3CCCCCC3)c(O)ccc2c(=O)c1-c1nc2ccccc2s1`, the inhibition was 2.85%.
Regarding `O=C(Nc1cc(Cl)ccc1-n1cncn1)C1(c2ccccc2)CC1`, the inhibition was found to be 5.68%.
Under `O=c1cc(NCCC(CNCCc2ccccc2)NCc2cc(Br)cc(Br)c2)[nH]c2ccccc12` (stereo not given) stands 2.71%.
Turning to `CCOc1c(N2CCN(CCCCNC(=O)c3ccc(NC(=O)c4ccc(Cl)cc4)cc3)CC2)ccc2ccccc12`, the inhibition was 0.9%.
Under `CC(C)c1ccc2c(c1)c(SC(C)(C)C)c(CC(C)(C)C#N)n2Cc1ccc(Cl)cc1` stands -0.23%; under `CCCNc1nc(Nc2ccccc2C)nc2ccccc12`, 13.8%.
`Cc1csc2nc(-c3ccccn3)nc(Nc3ccncn3)c12`: the inhibition is 1.79%.
For `COc1cc2c(cc1OCCN1CCC(N3CCCCC3)CC1)N(C(=O)/C=C/c1ccccc1OC(F)(F)F)CC2`, the inhibition turned out to be 3.58%.
As for `CC(C)Oc1ccc(C=CC(=O)Nc2noc3ccccc23)cc1`, the inhibition is 2.36%.
For `CC(=NNC(N)=O)C1=C(O)C(c2ccccc2)N(C2CCCCC2)C1=O` (stereo not given), the inhibition is -0.27%.
For the compound `N=C(N)Nc1nc(-c2cccc(NC(=O)NCc3cccc4ccccc34)c2)cs1`, the inhibition amounted to 0.66%.
On to `O=C1C(c2ccccc2)=C(Nc2cccc(OC(F)(F)C(F)F)c2)c2ccccc21`, for which the inhibition is 1.33%.
For `O=C(NC(c1ccccc1)c1ccc2cccnc2c1O)c1ccccc1` (stereo not given) the value was 4.35%; for `c1ccc(CCNCc2ccc(-c3ccc(CNCc4ccc5c(c4)OCO5)cc3)nc2)cc1`, 1.81%; for `N#Cc1ccc(-c2ccc(C(=O)NCCCCN3CCC(c4ccc5c(c4OCc4ccncc4)CCCC5)CC3)cc2)cc1`, 1.26%.
For the compound `CN(C)CCOc1ccc(-n2c(-c3nonc3N)nc3cncc(-c4ccc(F)cc4)c32)cc1`, the inhibition was 2.52%.
`CC(C)Oc1ccc2c(c1)OC(c1ccccc1)(C(F)(F)F)NC2=O` (stereo not given): the inhibition turned out to be 7.18%.
Under `Cc1cccc2nc(-c3cccc(-c4ccc(NC(=O)Nc5ccc(Cl)cc5)cc4)c3)[nH]c12` stands -3.06%.
Under `Cc1cc(N[C@@H](Cc2ccccc2)C(=O)NCc2cccs2)nc(NCCc2ccccn2)n1` stands 1.45%; under `NS(=O)(=O)c1ccc(CNc2ccc3ncc(-c4ccc(OC(F)(F)F)cc4)n3n2)cc1`, 4.53%.
For `Cc1cccc2nc(-c3ccc(-c4cccc(CN5CCN(CCN6CCOCC6)CC5)c4)s3)[nH]c12` the value was 0.64%.
Consider `O=C(Nc1ccc(-c2ccc(-c3nc4ccccc4[nH]3)s2)cc1)c1ccncc1`, for which the inhibition stood at 5.66%.
In the case of `CSc1ccc2nccc(Nc3ccc(Oc4ccccc4)cc3)c2c1`, the inhibition is 1.56%.
On to `CCCCCCn1c(Sc2ccc(C#N)c([N+](=O)[O-])c2)nnc1-c1cccs1`, for which the inhibition is -0.09%.
As for `CCCN(CCC)C(=O)c1cc(C(=O)N[C@@H](Cc2ccccc2)[C@H](O)CNCc2cccc(OC)c2)cc(N2CCCCS2(=O)=O)c1`, the inhibition was found to be 5.14%.
Regarding `O=S(=O)(NC1CCN(c2ccnc3cc(Cl)ccc23)C1)c1ccc(C(F)(F)F)cc1` (stereo not given), the inhibition was found to be 0.45%.
Consider `OC(c1ccc2ccccc2c1)C1CN(CCc2ccccc2)CCC1(O)c1ccccc1` (stereo not given), for which the inhibition came out at 0.03%.
Regarding `CS(=O)(=O)c1ccc(-c2cnc(N)c(-c3ccc(O)cc3)c2)cc1`, the inhibition was 1.48%.
With `CCOC(=O)c1cn(CC)c2cc(OCc3ccccc3)ccc2c1=O`, the inhibition came to 4.59%.
`COc1ccc2[nH]c3ccccc3c(=O)c2c1`: the inhibition was 6.72%.
With `COc1cccc(-c2csc(C(=O)NC3CCCCN(Cc4ccc(C(C)(C)C)cc4)C3)c2)c1` (stereo not given), the inhibition turned out to be 5.14%.
In the case of `N#Cc1ccc2[nH]cc(-c3cn4cc(SC5CCCC5)ccc4n3)c2c1`, the inhibition stood at 1.09%.
